Results on 26 compounds are retold here after PubChem BioAssay (NCATS).

Each structure is given as a SMILES string. Results filed as inconclusive are left out. Values without a mark were called inactive. Active and inactive are the calls of the source. The call rests on the fitted dose curve; in most records, active means well fitted curve in the direction sought with a large enough effect; inconclusive means small, poorly fitted or top-dose-only effect, or another doubt; inactive means no such curve, though single readings can be large; an effect the other way counts as inactive or inconclusive.

For assay [1], the system named is MKL-1. The assay is described as follows: qHTS assay to identify novel small-molecules to repurpose for Merkel cell carcinoma treatment (AID 1296009). Further: nearly all actives have a fitted effect of over 60% in size. Further: potency means the concentration at half of the fitted maximal effect. The following applies: MCC and control cell lines, CellTiter-Glo viability, 72 h; series mostly up to 46 µM. In a few lines:
(§1)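 CellTiter-Glo luminescence after 72 hr compound exposure at 37 degree celsius gave cell viability. Libraries NPC and MIPE were run as 8- and 11-point dose responses; RLUs normalized to DMSO (negative) and no-cell (cytotoxicity) controls.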
In general terms: qHTS replaces the single test concentration by a dilution series.

Assay [2] relates to MKL-2. Described as above. Particulars: MCC and control cell lines, CellTiter-Glo viability, 72 h; series mostly up to 46 µM. Summed up:
as §1

The test system of assay [3] is UISO. The description is as above. Particulars: MCC and control cell lines, CellTiter-Glo viability, 72 h; series mostly up to 46 µM. In a few lines: as §1
(In general: ATP-based viability assays read luminescence as a measure of living cells.)

For assay [4], the system named is WaGa. The description is as above. Particulars: MCC and control cell lines, CellTiter-Glo viability, 72 h; series mostly up to 46 µM. In a few lines: as §1
Assay [5] relates to NIH3T3. Described as above. Particulars: MCC and control cell lines, CellTiter-Glo viability, 72 h; at 44.8 µM (top of the series) unless noted. Summed up:
as §1

Assay [6] is described as follows: Drug repurposing screens with cells derived from glioblastoma tumor samples (AID 1345199). Further: nearly all actives have a fitted effect of over 40% in size. The following applies: GBM patient neurospheres viability, ATP luminescence, 48 h. In a few lines:
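Primary testing used CD133+ neurospheres from four GBM patients, seven concentrations, 48 h exposure and ATP-based viability; confirmation added three slower-growing patient lines.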

Assay [7] relates to C33A. The assay is described as follows: Primary qHTS to identify gynecologic anti-cancer compounds using libraries of approved drugs and bioactive compounds (AID 1345084). Further: nearly all actives have a fitted effect of over 55% in size. Particulars: Gynecologic cancer cell panel viability, ATPlite luminescence, 48 h; series mostly up to 57.5 µM. In a few lines: (§2)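 Measured: luminescence after ATPlite addition (15 min, RT). Exposure: 48 h, 37 C, 5% CO2.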

In assay [8] the test system is Es-2. Described as above. The following applies: Gynecologic cancer cell panel viability, ATPlite luminescence, 48 h; series mostly up to 57.5 µM. Summed up: as §2
Assay [9] concerns HeLa. The description is as above. Particulars: Gynecologic cancer cell panel viability, ATPlite luminescence, 48 h; series mostly up to 57.5 µM. In a few lines:
as §2

Assay [10] relates to Hek293T. The description is as above. Particulars: Gynecologic cancer cell panel viability, ATPlite luminescence, 48 h, control line for the selectivity index; series mostly up to 57.5 µM. In a few lines:
as §2

Assay [11] relates to JEG-3. The description is as above. The following applies: Gynecologic cancer cell panel viability, ATPlite luminescence, 48 h; series mostly up to 57.5 µM. In a few lines: as §2
The test system of assay [12] is OV90. The description is as above. Particulars: Gynecologic cancer cell panel viability, ATPlite luminescence, 48 h; series mostly up to 57.5 µM. Summed up: as §2
Assay [13] concerns PA-1. The assay is described as above. Particulars: Gynecologic cancer cell panel viability, ATPlite luminescence, 48 h; series mostly up to 57.5 µM. In a few lines: as §2
For assay [14], the system named is SKOV3. The assay is described as above. The following applies: Gynecologic cancer cell panel viability, ATPlite luminescence, 48 h; series mostly up to 57.5 µM. In a few lines:
as §2

Assay [15] deals with Tov-21-G. The assay is described as above. Particulars: Gynecologic cancer cell panel viability, ATPlite luminescence, 48 h; series mostly up to 57.5 µM. In a few lines: as §2
Assay [16] relates to Tov112D. Described as above. The following applies: Gynecologic cancer cell panel viability, ATPlite luminescence, 48 h; series mostly up to 57.5 µM. In a few lines: as §2
In assay [17] the test system is CASKI. Described as above. Particulars: Gynecologic cancer cell panel viability, ATPlite luminescence, 48 h; series mostly up to 57.5 µM. In a few lines:
as §2

The nature of assay [18]: qHTS assay to identify inhibitors of the type 1 interferon - major histocompatibility complex class I in skeletal muscle: Counter screen cell viability and HiBit confirmation (AID 1347412). Further: nearly all actives have a fitted effect of over 60% in size. Particulars: iHSKM muscle cells + IFN-b, HiBiT or CellTiter-Glo, 24 h, at 45.9 µM (top of the series). In a few lines:
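Myoblasts (C25cl48, HLA-B HiBiT) seeded in medium without dexamethasone, IFN-b 4 ng/ml added except unstimulated columns; 1 hr later compounds pinned (12-pt 1:3, top 46 uM final). Incubated 24 hrs, lysed 10 min, luminescence measured.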

Assay [19] relates to CAOV3. The assay is described as follows: Primary qHTS to identify gynecologic anti-cancer compounds using libraries of approved drugs and bioactive compounds (AID 1345084). Further: nearly all actives have a fitted effect of over 55% in size. Particulars: Gynecologic cancer cell panel viability, ATPlite luminescence, 48 h; series mostly up to 57.5 µM. Summed up: as §2
Where [20] appears, read: at 45.9 µM (top of the series), tumour line B.
[21] abbreviates: at 45.9 µM (top of the series), tumour line D.
Where [22] appears, read: at 46 µM (top of the series), tumour line A.
The mark [23] stands for this setting: at 46.1 µM (top of the series), tumour line C.
On the % scale 0 is the no-effect control and ±100 the full control effect.

Take `N[C@@]1(C(=O)O)CS(=O)(=O)[C@H]2[C@H](C(=O)O)[C@H]21`: the Potency result in assay [1], in [2], in assay [3] and in assay [4] was “inactive” throughout.

`CCOC(=O)O[C@]1(C(=O)OCCl)CC[C@@H]2[C@H]3CCC4=CC(=O)C=C[C@]4(C)[C@@H]3[C@@H](O)C[C@@]21C`: the Potency result in [1], in assay [2], in [3] and in [4] was “inactive” each time. The compound was classed as inactive in assay [5]. In addition, the activity, negative = cell killing in [6] (setting [20]) was -4.15%; in assay [6] (setting [21]), 8.73%; in assay [6] (setting [22]), -8.19%; in [6] (setting [23]), 1.62%.

Regarding `COc1cc(NC(=O)c2ccc(-c3ccc(Cl)cc3)o2)cc(OC)c1`, the Potency entry in assay [1], in assay [2], in [3] and in assay [4] was “inactive” each time.

In the case of `Cc1ccc(/C=N/NC(=O)c2ccccc2Oc2ccccc2)o1`, the Potency entry in [1], in assay [2], in assay [3] and in assay [4] was “inactive” throughout.

As to `Cn1cc(C=C2C(=O)Nc3cccnc32)c2ccccc21`, the Potency result in assay [1], in assay [2], in assay [3] and in [4] was “inactive” each time.

As for `O=C(O)C(O)Cc1ccc(O)c(O)c1` (stereo unspecified), the Potency result in assay [1], in [2], in [3] and in [4] was “inactive” each time.

For `CC(=NNC(=S)N1CCC1)c1ccccn1`, the Potency result in assay [1] and in assay [2] was “inactive” each time. Also, the Potency in assay [3] is 3.3 nM (active); in assay [4], 0.7 nM (active).

Turning to `CC(C)(C)c1cc(C(=O)O)c(NC(=O)Nc2ccc3[nH]ncc3c2)s1`, the Potency entry in assay [1], in assay [2], in assay [3], in assay [4], in assay [7] and in assay [8] was “inactive” throughout. Also, the Potency result in assay [9], in [10], in [11], in assay [12], in assay [13] and in assay [14] was “inactive” throughout. Further, the Potency entry in assay [15] and in assay [16] was “inactive” in each case. Further, the compound was called inactive in assay [5].

As to `O=c1cc(-c2ccccc2)oc2cc(O)cc(O)c12`, the Potency entry in assay [1], in assay [2], in [3] and in assay [4] was “inactive” each time.

For the compound `CN(C)CCC(c1ccccc1)c1ccccn1` (stereo unspecified), the Potency entry in assay [1], in assay [2], in assay [3], in assay [4], in assay [7] and in assay [17] was “inactive” in each case. Further, the Potency entry in assay [8], in assay [9], in assay [10], in assay [11], in assay [12] and in assay [13] was “inactive” each time. The Potency entry in assay [14], in [15] and in assay [16] was “inactive” in each case. For the same compound, the compound was called inactive in assay [5]. Besides, the activity, negative = cell killing is -6.99% in assay [6] (setting [20]), -4.75% in assay [6] (setting [21]), -22.4% in [6] (setting [22]) and -14.6% in [6] (setting [23]).

On to `NC1CCC(Nc2nc(Nc3ccc(C(=O)N4CCCCC4)cc3)c3ncn(-c4cccc(F)c4)c3n2)CC1` (stereo unspecified), for which the Potency entry in assay [1], in assay [2], in assay [3] and in assay [4] was “inactive” throughout.

In the case of `CC(C)n1cnc2c(NCCCCCCNC(=O)OC(C)(C)C)nc(NCCO)nc21`, the Potency entry in assay [1], in assay [2] and in assay [3] was “inactive” throughout.

As to `CC=CC(=O)N(CC)c1ccccc1C`, the Potency entry in assay [1], in [2] and in [3] was “inactive” each time.

Regarding `CC(C)(C)C(=O)Oc1ccc2c(c1)nc(NC(=O)c1cccc([N+](=O)[O-])c1)n2CCCO`, the Potency entry in assay [1], in assay [2] and in assay [4] was “inactive” each time. In addition, the result in assay [5] was inactive. Besides, the activity change, negative = inhibition in [18] (Viability) was -3.08%.

As for `COC(=O)N[C@H](C(=O)N1CCC[C@@H]1c1ncc(-c2ccc(-c3ccc(-c4cnc([C@@H]5CCCN5C(=O)[C@@H](NC(=O)OC)C(C)C)[nH]4)cc3)cc2)[nH]1)C(C)C`, the Potency result in assay [1], in assay [2], in assay [3] and in assay [4] was “inactive” throughout.

With `CO[C@H]1C=CC=C(C)C(=O)NC2=CC(=O)C(NCCN(C)C)=C(C[C@@H](C)C[C@H](OC)[C@@H](O)[C@@H](C)C=C(C)[C@@H]1OC(N)=O)C2=O`, the Potency in assay [1] is 1050 nM (active); in assay [2] it was 14800 nM (active); in assay [3], 296 nM (active).

As to `Cc1nnc(C(C)C)n1C1C[C@H]2CC[C@@H](C1)N2CC[C@H](NC(=O)C1CCC(F)(F)CC1)c1ccccc1` (stereo partly specified), the Potency result in [1], in assay [2], in [3] and in assay [4] was “inactive” throughout. For the same compound, the result in assay [5] was inactive. The activity, negative = cell killing in [6] (setting [20]) is -4.81%; in [6] (setting [21]), -11.6%; in [6] (setting [23]), 5.31%.

As to `COC1CCC(N(C(=O)C2CCC(C)CC2)c2cc(C3=CCCCC3)sc2C(=O)O)CC1` (stereo unspecified), the Potency entry in assay [1], in [2], in assay [3] and in assay [4] was “inactive” in each case.

For the compound `Clc1ccc(-c2nc3sccn3c2C=NOCc2ccc(Cl)c(Cl)c2)cc1`, the Potency entry in assay [1], in assay [2], in [3] and in [4] was “inactive” throughout.

For `C[C@H](NC(=O)C(=O)Nc1ccccc1C(C)(C)C)C(=O)N[C@@H](CC(=O)O)C(=O)COc1c(F)c(F)cc(F)c1F`, the Potency in [1] is 20900 nM (active); in assay [2] it was 16600 nM (active). Further, the call in [5] was inactive. The activity change, negative = inhibition in [18] (HiBiT) is -0.932%; in assay [18] (Viability), 0.0107%.

Take `CC(C)(C)COc1ccc(-n2cc(C(=O)O)cn2)cc1C#N`: the Potency result in assay [1], in assay [2], in [3] and in [4] was “inactive” throughout.

With `O=C(Nc1cc(Cl)cc2c1[nH]c1cnccc12)c1cccnc1`, the Potency result in assay [1], in assay [2], in assay [3] and in assay [4] was “inactive” each time.

`O=C1NC(=O)C(=Cc2ccc3nccnc3c2)S1`: the Potency result in [1], in assay [2] and in assay [3] was “inactive” throughout.

As for `C[N+](C)(C)CCCCCC[N+](C)(C)C`, the Potency result in assay [1], in assay [2], in assay [3], in assay [4], in assay [7] and in assay [17] was “inactive” in each case. The Potency result in assay [8], in assay [9], in [10], in [11], in [12] and in [13] was “inactive” throughout. In addition, the Potency entry in assay [14], in assay [15] and in assay [16] was “inactive” in each case. For the same compound, in [5], the outcome was inactive. Further, the activity, negative = cell killing in assay [6] (setting [20]) was -9.48%; in assay [6] (setting [21]) it was -17.5%; in assay [6] (setting [22]), -4.52%; in assay [6] (setting [23]) it was 8.25%.

For `CC(C)C(=O)Oc1ccc(CO)cc1[C@H](CCN(C(C)C)C(C)C)c1ccccc1`, the Potency entry in [1], in [2], in assay [3], in [4], in assay [19] and in [17] was “inactive” throughout. Further, the Potency entry in assay [8], in assay [9], in [10], in assay [11], in [12] and in [13] was “inactive” throughout. Further, the Potency entry in assay [14], in [15] and in [16] was “inactive” in each case. Besides, the outcome in [5] was inactive.

Turning to `CCc1ccc(C=C2SC(=S)NC2=O)cc1`, the Potency entry in assay [1], in assay [2], in [3] and in [4] was “inactive” each time.
